# Results: publication PMC7862700, “An all-to-all approach to the identification of sequence-specific readers for epigenetic DNA modifications on cytosine”
# Legend:
# Assay in all cases: DAPPL (digital affinity profiling via proximity ligation, sequencing); 10 mM Tris-HCl pH 7.5, 50 mM NaCl, 1 mM DTT, 4% glycerol, room temperature, 30 min; GST-TFs on glutathione beads, 16-mer random dsDNA library, 0.1% formaldehyde crosslink after washing; high values mean tight binding
# FLI1 = biological target: T1, FLI1 (Homo sapiens, UniProt Q01543 1-452); conditions: protein: recombinant; tags: N-terminal GST; dsDNA, one strand shown
# T1 sequence: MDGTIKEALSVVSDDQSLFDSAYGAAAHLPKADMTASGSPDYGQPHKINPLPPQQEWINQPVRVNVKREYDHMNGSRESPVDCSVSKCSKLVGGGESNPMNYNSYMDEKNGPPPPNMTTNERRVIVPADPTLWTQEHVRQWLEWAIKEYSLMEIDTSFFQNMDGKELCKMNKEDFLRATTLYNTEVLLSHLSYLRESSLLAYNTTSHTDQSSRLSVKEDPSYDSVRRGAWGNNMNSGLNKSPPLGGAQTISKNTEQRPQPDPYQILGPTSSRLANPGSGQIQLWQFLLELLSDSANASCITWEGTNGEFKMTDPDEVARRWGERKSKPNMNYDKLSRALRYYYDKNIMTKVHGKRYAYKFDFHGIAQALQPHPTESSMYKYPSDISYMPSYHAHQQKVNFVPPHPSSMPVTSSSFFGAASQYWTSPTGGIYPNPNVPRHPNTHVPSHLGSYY
# How it was run: (§1)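 Human transcription factors carrying a GST fusion were produced in yeast, bound to glutathione beads, tagged with DNA barcodes and pooled together with a tag-only sample. Each pool was held with 200 nmole of a random double-stranded 16-mer DNA library in Tris/NaCl/DTT/glycerol buffer for 30 min at room temperature, then washed, crosslinked in 0.1% formaldehyde, proximity-ligated with BsaI/T4 ligase (1 h, 37 °C), PCR-amplified and sequenced on an Illumina NextSeq500. Binding signal is the read frequency of each hexamer for a given factor divided by its frequency in the tag-only sample.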
# ELK1 = biological target: T2, ELK1 (Homo sapiens, UniProt P19419 1-428); conditions: protein: recombinant; tags: N-terminal GST; dsDNA, one strand shown
# T2 sequence: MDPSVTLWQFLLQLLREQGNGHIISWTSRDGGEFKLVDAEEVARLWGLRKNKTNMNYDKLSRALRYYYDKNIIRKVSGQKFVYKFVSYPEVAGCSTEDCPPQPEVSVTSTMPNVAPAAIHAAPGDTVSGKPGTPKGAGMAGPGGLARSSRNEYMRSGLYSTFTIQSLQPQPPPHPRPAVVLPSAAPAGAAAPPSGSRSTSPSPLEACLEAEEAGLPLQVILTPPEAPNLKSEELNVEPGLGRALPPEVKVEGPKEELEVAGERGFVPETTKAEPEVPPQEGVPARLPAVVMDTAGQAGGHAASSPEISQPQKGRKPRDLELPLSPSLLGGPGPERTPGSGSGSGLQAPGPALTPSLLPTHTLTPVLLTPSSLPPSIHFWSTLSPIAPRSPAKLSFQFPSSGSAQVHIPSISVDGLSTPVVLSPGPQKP
# How it was run: as §1
# GABPA = biological target: T3, GABPA (Homo sapiens, UniProt Q06546 1-454); conditions: protein: recombinant; tags: N-terminal GST; dsDNA, one strand shown
# T3 sequence: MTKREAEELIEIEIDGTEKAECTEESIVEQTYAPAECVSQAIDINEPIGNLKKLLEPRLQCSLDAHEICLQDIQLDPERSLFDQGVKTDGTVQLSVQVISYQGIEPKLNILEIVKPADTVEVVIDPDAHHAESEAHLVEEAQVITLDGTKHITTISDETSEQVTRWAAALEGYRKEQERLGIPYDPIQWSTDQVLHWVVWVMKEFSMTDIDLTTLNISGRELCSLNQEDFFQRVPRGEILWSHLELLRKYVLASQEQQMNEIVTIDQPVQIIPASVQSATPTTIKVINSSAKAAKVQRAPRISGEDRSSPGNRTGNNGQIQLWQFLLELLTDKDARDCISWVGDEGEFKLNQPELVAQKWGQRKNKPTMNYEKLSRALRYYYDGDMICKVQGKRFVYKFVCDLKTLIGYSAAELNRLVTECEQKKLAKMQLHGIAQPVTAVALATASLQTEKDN
# How it was run: as §1
# ERG = biological target: T4, ERG (Homo sapiens, UniProt P11308 1-479); conditions: protein: recombinant; tags: N-terminal GST; dsDNA, one strand shown
# T4 sequence: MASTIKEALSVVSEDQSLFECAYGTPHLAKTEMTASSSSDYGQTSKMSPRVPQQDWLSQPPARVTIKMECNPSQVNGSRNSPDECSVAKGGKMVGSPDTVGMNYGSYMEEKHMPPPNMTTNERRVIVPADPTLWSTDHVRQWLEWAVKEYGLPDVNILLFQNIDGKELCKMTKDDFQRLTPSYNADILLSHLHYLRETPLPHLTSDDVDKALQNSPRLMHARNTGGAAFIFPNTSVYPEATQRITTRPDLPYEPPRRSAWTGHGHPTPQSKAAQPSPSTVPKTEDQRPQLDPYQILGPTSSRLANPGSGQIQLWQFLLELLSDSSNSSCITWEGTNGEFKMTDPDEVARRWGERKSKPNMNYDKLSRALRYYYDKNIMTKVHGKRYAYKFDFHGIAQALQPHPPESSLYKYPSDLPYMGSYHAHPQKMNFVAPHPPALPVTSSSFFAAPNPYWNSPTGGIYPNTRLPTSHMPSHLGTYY
# How it was run: as §1
# ELF1 = ELF1 (Homo sapiens, UniProt P32519 1-619); conditions: protein: recombinant; tags: N-terminal GST; dsDNA, one strand shown
# How it was run: as §1
# EHF = biological target: T5, EHF (Homo sapiens, UniProt Q9NZC4 1-300); conditions: protein: recombinant; tags: N-terminal GST; dsDNA, one strand shown
# T5 sequence: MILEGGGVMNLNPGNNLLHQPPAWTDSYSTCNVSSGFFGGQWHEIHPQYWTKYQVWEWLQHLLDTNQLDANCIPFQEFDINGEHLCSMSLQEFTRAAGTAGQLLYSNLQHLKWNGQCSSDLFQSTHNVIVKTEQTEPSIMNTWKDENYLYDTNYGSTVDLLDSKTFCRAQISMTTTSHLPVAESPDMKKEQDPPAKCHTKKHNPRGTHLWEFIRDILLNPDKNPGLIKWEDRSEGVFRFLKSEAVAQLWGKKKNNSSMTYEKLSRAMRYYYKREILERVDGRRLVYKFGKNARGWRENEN
# How it was run: as §1
# SPI1 = SPI1 (Homo sapiens, UniProt P17947 1-270); conditions: protein: recombinant; tags: N-terminal GST; dsDNA, one strand shown
# How it was run: as §1
# SPIB = SPIB (Homo sapiens, UniProt Q01892 1-262); conditions: protein: recombinant; tags: N-terminal GST; dsDNA, one strand shown
# How it was run: as §1
# ELK3 = biological target: T6, ELK3 (Homo sapiens, UniProt P41970 1-407); conditions: protein: recombinant; tags: N-terminal GST; dsDNA, one strand shown
# T6 sequence: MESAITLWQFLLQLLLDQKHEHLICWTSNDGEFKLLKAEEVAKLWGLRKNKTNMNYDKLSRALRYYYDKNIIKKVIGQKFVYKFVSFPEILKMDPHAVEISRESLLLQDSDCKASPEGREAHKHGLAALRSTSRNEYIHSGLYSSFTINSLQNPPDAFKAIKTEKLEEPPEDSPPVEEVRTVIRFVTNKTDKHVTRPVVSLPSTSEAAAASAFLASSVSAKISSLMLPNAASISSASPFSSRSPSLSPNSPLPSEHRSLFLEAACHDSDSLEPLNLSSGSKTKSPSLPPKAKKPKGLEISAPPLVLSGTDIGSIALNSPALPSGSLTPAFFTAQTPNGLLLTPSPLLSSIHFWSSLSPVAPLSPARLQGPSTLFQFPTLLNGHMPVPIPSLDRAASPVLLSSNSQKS
# How it was run: as §1
# FEV = biological target: T7, FEV (Homo sapiens, UniProt Q99581 1-238); conditions: protein: recombinant; tags: N-terminal GST; dsDNA, one strand shown
# T7 sequence: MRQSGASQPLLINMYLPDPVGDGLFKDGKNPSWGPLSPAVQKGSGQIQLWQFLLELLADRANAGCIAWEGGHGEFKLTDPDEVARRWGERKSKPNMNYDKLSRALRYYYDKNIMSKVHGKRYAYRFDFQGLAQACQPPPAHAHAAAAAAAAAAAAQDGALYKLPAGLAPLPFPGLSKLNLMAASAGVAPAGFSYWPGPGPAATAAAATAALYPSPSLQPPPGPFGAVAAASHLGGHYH
# How it was run: as §1
# ETV5 = ETV5 (Homo sapiens, UniProt P41161 1-510); conditions: protein: recombinant; tags: N-terminal GST; dsDNA, one strand shown
# How it was run: as §1
# HSF1 = HSF1 (Homo sapiens, UniProt Q00613 1-529); conditions: protein: recombinant; tags: N-terminal GST; chain copies: 3; dsDNA, one strand shown
# How it was run: as §1
# SPIC = biological target: T8, SPIC (Homo sapiens, UniProt Q8N5J4 1-248); conditions: protein: recombinant; tags: N-terminal GST; dsDNA, one strand shown
# T8 sequence: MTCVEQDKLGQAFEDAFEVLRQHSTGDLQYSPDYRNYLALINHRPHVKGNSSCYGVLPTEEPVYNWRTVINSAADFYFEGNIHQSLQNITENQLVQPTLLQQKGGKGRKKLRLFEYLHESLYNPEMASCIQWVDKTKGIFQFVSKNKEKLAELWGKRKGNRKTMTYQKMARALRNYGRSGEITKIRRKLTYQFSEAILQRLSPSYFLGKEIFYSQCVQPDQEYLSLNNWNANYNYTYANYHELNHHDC
# How it was run: as §1
# ELF4 = ELF4 (Homo sapiens, UniProt Q99607 1-663); conditions: protein: recombinant; tags: N-terminal GST; dsDNA, one strand shown
# How it was run: as §1
# ELK4 = biological target: T9, ELK4 (Homo sapiens, UniProt P28324-2 1-405); conditions: protein: recombinant; tags: N-terminal GST; dsDNA, one strand shown
# T9 sequence: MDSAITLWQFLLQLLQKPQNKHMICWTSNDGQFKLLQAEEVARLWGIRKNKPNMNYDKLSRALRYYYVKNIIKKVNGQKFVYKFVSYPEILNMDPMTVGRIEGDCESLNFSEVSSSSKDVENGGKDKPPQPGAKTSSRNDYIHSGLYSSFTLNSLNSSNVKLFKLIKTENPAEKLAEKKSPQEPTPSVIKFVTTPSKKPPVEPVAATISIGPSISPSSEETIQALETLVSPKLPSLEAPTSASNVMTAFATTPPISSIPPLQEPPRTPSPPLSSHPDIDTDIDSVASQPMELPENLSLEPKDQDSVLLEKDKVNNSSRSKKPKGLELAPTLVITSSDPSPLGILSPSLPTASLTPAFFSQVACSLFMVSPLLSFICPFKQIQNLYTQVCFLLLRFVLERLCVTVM
# How it was run: as §1
# ETV2 = biological target: T10, ETV2 (Homo sapiens, UniProt O00321 1-342); conditions: protein: recombinant; tags: N-terminal GST; dsDNA, one strand shown
# T10 sequence: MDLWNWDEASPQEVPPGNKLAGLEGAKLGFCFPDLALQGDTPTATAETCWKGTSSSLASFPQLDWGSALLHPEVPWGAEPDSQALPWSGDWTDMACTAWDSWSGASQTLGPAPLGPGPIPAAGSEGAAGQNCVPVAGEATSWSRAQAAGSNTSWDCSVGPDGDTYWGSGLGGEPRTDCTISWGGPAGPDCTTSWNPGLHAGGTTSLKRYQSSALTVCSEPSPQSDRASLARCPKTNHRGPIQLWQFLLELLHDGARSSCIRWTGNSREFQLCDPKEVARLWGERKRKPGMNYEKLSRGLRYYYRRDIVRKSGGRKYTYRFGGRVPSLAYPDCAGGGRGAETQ
# How it was run: as §1
# ELF3 = biological target: T11, ELF3 (Homo sapiens, UniProt P78545 1-371); conditions: protein: recombinant; tags: N-terminal GST; dsDNA, one strand shown
# T11 sequence: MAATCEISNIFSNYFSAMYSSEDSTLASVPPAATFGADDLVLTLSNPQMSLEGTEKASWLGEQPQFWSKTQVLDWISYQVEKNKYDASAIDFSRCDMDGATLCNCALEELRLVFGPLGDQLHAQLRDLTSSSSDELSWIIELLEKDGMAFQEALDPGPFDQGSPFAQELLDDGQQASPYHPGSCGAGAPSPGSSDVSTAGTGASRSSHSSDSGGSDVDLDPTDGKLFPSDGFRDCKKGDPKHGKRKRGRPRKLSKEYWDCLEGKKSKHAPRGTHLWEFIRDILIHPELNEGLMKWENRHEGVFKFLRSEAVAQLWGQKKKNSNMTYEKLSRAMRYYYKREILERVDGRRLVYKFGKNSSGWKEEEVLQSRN
# How it was run: as §1
# ETV1 = ETV1 (Homo sapiens, UniProt P50549 1-477); conditions: protein: recombinant; tags: N-terminal GST; dsDNA, one strand shown
# How it was run: as §1
# Chain of ELF1 (P32519 whole entry): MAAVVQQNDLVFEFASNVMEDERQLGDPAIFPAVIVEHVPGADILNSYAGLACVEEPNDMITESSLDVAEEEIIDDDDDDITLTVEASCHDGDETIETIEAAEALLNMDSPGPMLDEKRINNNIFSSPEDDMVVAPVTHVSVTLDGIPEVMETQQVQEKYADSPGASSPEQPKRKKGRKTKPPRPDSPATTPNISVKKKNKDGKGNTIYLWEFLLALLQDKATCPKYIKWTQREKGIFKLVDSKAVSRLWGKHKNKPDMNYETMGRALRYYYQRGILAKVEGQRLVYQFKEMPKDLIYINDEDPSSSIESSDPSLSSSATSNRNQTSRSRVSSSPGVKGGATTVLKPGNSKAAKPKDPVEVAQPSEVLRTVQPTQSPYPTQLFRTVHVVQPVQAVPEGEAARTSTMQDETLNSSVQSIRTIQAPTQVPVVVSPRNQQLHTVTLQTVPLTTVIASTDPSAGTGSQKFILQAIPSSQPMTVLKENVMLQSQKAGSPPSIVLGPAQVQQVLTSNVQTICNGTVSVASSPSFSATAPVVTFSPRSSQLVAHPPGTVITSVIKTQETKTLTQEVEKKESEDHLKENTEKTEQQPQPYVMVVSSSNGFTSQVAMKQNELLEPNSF
# Chain of SPIB (Q01892 whole entry): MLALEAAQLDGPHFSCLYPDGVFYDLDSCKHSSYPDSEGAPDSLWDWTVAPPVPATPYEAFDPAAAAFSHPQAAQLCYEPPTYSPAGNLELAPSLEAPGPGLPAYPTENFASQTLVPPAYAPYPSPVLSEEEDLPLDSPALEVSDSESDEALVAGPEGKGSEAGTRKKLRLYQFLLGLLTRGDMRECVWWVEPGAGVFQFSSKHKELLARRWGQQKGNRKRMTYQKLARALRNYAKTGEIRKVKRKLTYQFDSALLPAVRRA
# Chain of ELF4 (Q99607 whole entry): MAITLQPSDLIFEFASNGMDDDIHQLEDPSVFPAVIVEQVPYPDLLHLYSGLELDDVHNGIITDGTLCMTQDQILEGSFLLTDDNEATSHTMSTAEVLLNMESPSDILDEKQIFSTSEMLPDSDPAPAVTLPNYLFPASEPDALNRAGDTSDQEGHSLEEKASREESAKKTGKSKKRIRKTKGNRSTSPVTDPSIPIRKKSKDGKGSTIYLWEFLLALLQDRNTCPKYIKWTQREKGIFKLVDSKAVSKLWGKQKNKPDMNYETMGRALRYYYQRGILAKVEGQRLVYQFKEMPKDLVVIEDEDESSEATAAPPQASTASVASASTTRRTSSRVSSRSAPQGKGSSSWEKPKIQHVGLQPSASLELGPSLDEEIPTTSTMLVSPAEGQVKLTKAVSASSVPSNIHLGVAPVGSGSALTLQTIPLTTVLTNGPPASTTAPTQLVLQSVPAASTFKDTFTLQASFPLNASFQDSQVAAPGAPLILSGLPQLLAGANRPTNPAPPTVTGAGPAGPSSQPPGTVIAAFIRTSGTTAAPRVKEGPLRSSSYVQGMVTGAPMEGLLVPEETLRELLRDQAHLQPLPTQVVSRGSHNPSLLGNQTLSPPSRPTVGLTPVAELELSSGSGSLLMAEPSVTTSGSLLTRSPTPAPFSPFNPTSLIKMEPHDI
# Chain of ETV1 (P50549 whole entry): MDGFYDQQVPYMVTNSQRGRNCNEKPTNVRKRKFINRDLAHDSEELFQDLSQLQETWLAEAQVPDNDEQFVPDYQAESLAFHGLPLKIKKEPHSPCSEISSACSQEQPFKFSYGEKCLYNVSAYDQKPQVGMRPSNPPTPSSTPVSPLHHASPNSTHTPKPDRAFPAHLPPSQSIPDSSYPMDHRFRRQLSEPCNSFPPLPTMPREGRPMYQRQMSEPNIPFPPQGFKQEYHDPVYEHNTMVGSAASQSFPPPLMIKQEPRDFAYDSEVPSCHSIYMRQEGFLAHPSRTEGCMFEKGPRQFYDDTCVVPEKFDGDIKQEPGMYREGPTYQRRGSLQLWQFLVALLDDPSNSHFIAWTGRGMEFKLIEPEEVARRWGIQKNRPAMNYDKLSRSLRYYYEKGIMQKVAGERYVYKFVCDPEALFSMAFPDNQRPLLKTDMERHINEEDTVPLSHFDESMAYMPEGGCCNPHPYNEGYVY
# Chain of HSF1 (Q00613 whole entry): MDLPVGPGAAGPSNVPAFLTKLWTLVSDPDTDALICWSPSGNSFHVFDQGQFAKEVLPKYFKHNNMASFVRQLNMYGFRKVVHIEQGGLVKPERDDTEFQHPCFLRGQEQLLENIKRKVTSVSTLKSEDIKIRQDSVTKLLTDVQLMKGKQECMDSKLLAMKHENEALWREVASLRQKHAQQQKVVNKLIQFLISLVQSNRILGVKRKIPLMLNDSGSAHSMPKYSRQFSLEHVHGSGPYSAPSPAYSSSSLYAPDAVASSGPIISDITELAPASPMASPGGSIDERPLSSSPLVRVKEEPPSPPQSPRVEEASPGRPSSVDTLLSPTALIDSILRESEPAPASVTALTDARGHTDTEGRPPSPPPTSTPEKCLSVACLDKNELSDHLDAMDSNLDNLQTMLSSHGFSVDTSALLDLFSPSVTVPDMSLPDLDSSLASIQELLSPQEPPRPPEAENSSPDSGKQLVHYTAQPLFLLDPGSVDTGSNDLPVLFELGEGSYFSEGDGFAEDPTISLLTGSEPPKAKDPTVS
# Chain of ETV5 (P41161 whole entry): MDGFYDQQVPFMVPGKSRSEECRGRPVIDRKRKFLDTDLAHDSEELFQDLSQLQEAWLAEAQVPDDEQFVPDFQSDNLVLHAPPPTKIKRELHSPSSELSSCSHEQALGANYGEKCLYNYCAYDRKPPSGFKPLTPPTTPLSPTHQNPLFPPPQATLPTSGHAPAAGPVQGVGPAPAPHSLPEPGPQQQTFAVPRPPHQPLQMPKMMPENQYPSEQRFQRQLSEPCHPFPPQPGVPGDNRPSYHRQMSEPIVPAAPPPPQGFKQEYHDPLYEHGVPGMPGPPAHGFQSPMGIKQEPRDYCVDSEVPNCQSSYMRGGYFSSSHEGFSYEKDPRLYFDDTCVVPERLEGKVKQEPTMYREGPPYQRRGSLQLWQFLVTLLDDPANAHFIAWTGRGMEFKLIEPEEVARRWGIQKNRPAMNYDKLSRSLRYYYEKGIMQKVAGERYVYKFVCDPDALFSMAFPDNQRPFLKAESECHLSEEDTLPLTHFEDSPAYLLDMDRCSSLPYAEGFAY
sequence,measurement,setting,value
GGTTTC,binding signal,FLI1,"1.53 fold enrichment (6-mer frequency, TF over GST control)"
same,binding signal,ELK1,"1.39 fold enrichment (6-mer frequency, TF over GST control)"
same,binding signal,GABPA,"1.54 fold enrichment (6-mer frequency, TF over GST control)"
same,binding signal,ERG,"1.6 fold enrichment (6-mer frequency, TF over GST control)"
same,binding signal,ELF1,"1.54 fold enrichment (6-mer frequency, TF over GST control)"
same,binding signal,EHF,"1.51 fold enrichment (6-mer frequency, TF over GST control)"
same,binding signal,SPI1,"1.6 fold enrichment (6-mer frequency, TF over GST control)"
same,binding signal,SPIB,"1.52 fold enrichment (6-mer frequency, TF over GST control)"
same,binding signal,ELK3,"1.62 fold enrichment (6-mer frequency, TF over GST control)"
same,binding signal,FEV,"1.55 fold enrichment (6-mer frequency, TF over GST control)"
same,binding signal,ETV5,"1.61 fold enrichment (6-mer frequency, TF over GST control)"
same,binding signal,HSF1,"1.16 fold enrichment (6-mer frequency, TF over GST control)"
same,binding signal,SPIC,"1.5 fold enrichment (6-mer frequency, TF over GST control)"
same,binding signal,ELF4,"1.49 fold enrichment (6-mer frequency, TF over GST control)"
same,binding signal,ELK4,"1.36 fold enrichment (6-mer frequency, TF over GST control)"
same,binding signal,ETV2,"1.43 fold enrichment (6-mer frequency, TF over GST control)"
same,binding signal,ELF3,"1.31 fold enrichment (6-mer frequency, TF over GST control)"
same,binding signal,ETV1,"1.64 fold enrichment (6-mer frequency, TF over GST control)"
